Granule exo inh = blocks lytic granule exocytosis; TALL-104 LAMP-1 surface exposure, flow cytometry; cells stimulated with thapsigargin and PMA; inhibition, % at 10 µM; 360,000 tested, 0.66% active; AID 651702;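 active = inhibition above about 55%, limit read from the data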
ALR H2O2 inh = human ALR oxidase inhibition via reduced H2O2; P55789; purified ALR, DTT oxidation, H2O2 HRP-luminol luminescence; inhibition, % (concentration not given with the values); 290,000 tested, 3.8% active; AID 485317;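 active = mean replicate inhibition above about 79%, with every replicate also reaching it, limit read from the data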
Target sequence (P55789 whole entry, looked up): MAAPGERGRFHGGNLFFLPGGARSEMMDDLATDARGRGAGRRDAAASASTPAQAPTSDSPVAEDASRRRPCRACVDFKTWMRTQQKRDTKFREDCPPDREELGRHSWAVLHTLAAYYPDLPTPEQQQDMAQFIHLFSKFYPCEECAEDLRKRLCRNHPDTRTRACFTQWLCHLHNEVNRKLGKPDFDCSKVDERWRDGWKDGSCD
MIN6 prolif = inducers of beta-cell replication in MIN6 cells | MIN6 cells proliferation, ATPlite luminescence, 48 h; cells starved in 0.2% serum; 100% = growth in 10% serum | proliferation, % at 10 µM | 330,000 tested, 0.29% active | AID 2380;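 active = compounds whose signal lies at least 3.5 SD above the mean of all wells on their plate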;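 also: 0% = DMSO-treated cells in low-serum medium and 100% = 10% serum control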
GASC-1 inh = blocks human GASC-1 demethylase activity; GST-JMJD2C(1-420) H3K9me3 demethylation, DELFIA europium; 330,000 tested, 0.069% active; inhibition, % at 2.35 µM; Q9H3R0; AID 2099;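 active = more than half of a compound's replicate wells show inhibition beyond 50%, single wells judged on their own value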;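 also: signal counts dimethyl H3K9 product captured on neutravidin plate; 0% = median of DMSO wells and 100% = 0.3 times that DMSO median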
PfM18AAP inh = blocks P. falciparum M18 aspartyl aminopeptidase. recombinant PfM18AAP, H-Glu-NHMec fluorogenic cleavage. inhibition, % at 7.35 µM. 290,000 tested, 1.2% active. AID 1822;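 active = inhibition above the campaign mean inhibition over all tested compounds plus 3 SD, cut at about 28% in these data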;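 also: 0% = plate median of test compound wells and 100% = 2 mM ZnCl2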
SMARCA2 activ = increases SMARCA2 function in MMTV reporter cells; AID 652017; MG213 cells, MMTV-luciferase reporter, dexamethasone, overnight; 370,000 tested, 1% active; activation, % at 9.1 µM; in the data active = activation above about 7.8%;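 also: 0% = vehicle wells and 100% = reference activator wells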
Active calls of the source: *. Rows were chosen to be rich in hits. Some 5.4% of all compounds tested hit in one or more screens of this group.

For O=C1/C(=C/c2cccc([N+](=O)[O-])c2)Oc2cc(O)ccc21 the results were Granule exo inh 8.3, ALR H2O2 inh 5.3, MIN6 prolif -5.3, GASC-1 inh -7.4, PfM18AAP inh 4.0 and SMARCA2 activ -0.8.
`CN(CC(=O)N1CCN(c2ccccc2)CC1)S(=O)(=O)c1cnc[nH]1` gave Granule exo inh -5.1, ALR H2O2 inh 98.0*, MIN6 prolif -1.2, GASC-1 inh -0.3, PfM18AAP inh 5.9 and SMARCA2 activ -1.2.
For CCOc1ccc(NCc2cccn2-c2nnc(N3CCC(C(=O)NCCCN4CC(C)CC(C)C4)CC3)s2)cc1 (configuration not stated) the results were Granule exo inh 17.9, ALR H2O2 inh 99.6*, MIN6 prolif -7.7, GASC-1 inh -8.3, PfM18AAP inh 1.9 and SMARCA2 activ 0.2.
For COCCNC(=S)N(c1ccccc1)C(C)C the results were Granule exo inh -3.6, ALR H2O2 inh 49.6, MIN6 prolif 0.8, GASC-1 inh -21.0, PfM18AAP inh 4.1 and SMARCA2 activ 0.5.
For N#Cc1c(SCC(=O)Nc2ccccc2C(F)(F)F)sc2c(O)cc(=O)[nH]c12 the results were Granule exo inh -1.5, ALR H2O2 inh 15.8, MIN6 prolif -1.6, GASC-1 inh -8.1, PfM18AAP inh 19.4 and SMARCA2 activ -1.7.
Screening COc1cc(C)c(-c2cc(C(=O)O)c(C)o2)cc1C(C)C returned Granule exo inh 1.7, ALR H2O2 inh 97.3*, MIN6 prolif -5.1, GASC-1 inh -3.0, PfM18AAP inh 2.8 and SMARCA2 activ -1.4.
COc1cc(C2CC(=O)N3CN(c4ccccc4C)CSC3=C2C#N)cc(OC)c1OC (configuration not stated) was read as ALR H2O2 inh -16.2, MIN6 prolif -3.0, GASC-1 inh 21.6, PfM18AAP inh 33.5* and SMARCA2 activ 2.6.
`CCCCCN1CCCCC(NC(=O)c2ccccc2C)C1=O` (configuration not stated) gave SMARCA2 activ -1.5.
CCOC(=O)c1sc2nc(OCc3cccnc3)cc(C)c2c1N was read as Granule exo inh 5.1 and SMARCA2 activ 0.9.
For COc1cc(OC)c(C2Nc3ccccc3NC3=C2C(=O)CC(C)(C)C3)cc1OC (configuration not stated) the results were Granule exo inh -4.8, ALR H2O2 inh 87.3*, MIN6 prolif -0.5, GASC-1 inh -11.5, PfM18AAP inh 3.6 and SMARCA2 activ -1.9.
CCN1CCCc2cc(CN(CCN3CCOCC3)C(=S)Nc3cccc(Cl)c3)ccc21 was read as Granule exo inh 4.7, MIN6 prolif -4.9, GASC-1 inh -0.8, PfM18AAP inh 5.9 and SMARCA2 activ -1.8.
For Cn1ccnc1SCc1cn2ccccc2n1 the results were Granule exo inh 3.9, ALR H2O2 inh 94.3*, MIN6 prolif -0.4, GASC-1 inh 4.0, PfM18AAP inh 3.8 and SMARCA2 activ 7.4.
For COc1cc(C(=O)N/N=C(\C)c2ccc(NC(=O)Cc3ccccc3)cc2)ccc1O the results were Granule exo inh 1.8, ALR H2O2 inh 95.5*, MIN6 prolif 4.6, GASC-1 inh -6.2, PfM18AAP inh 4.0 and SMARCA2 activ 2.8.
COc1cccc(N2CCC(N3CCN(C)C(CCO)C3)CC2)c1 (configuration not stated) was read as Granule exo inh 3.9, ALR H2O2 inh 93.7*, MIN6 prolif -3.8, GASC-1 inh -10.7, PfM18AAP inh 1.7 and SMARCA2 activ 1.0.
COC(=O)c1cc2c(c3c4cc(C)ccc4n(S(=O)(=O)c4cccc(C)c4)c13)C(=O)N(C)C2 was read as SMARCA2 activ -4.4.
`Cc1ccc([C@H]2C[C@@H](O)[C@H](n3cc(COC(=O)c4ccccc4)nn3)CN2C(=O)c2cccs2)cc1` gave Granule exo inh -2.5 and SMARCA2 activ -1.5.
For Clc1cccc(Cl)c1Cn1ccc(C2CC2)n1 the results were Granule exo inh -0.7, ALR H2O2 inh -13.1, MIN6 prolif 2.8, GASC-1 inh 0.5, PfM18AAP inh -10.9 and SMARCA2 activ 7.9*.
For Nc1c(C(=O)c2ccccc2)sc2snc(SCC(=O)c3ccccc3)c12 the results were Granule exo inh 1.0, ALR H2O2 inh 20.8, MIN6 prolif -3.1, GASC-1 inh 16.7, PfM18AAP inh 30.8* and SMARCA2 activ 2.2.

Screening results (PubChem BioAssay)
